Laboratory results from PubChem BioAssay (NCI).
Compounds without any hit were thinned out: in the full panel of roughly 79,000, 15% have a hit. Activity calls are given as the source filed them. Rule as the data show it: active = growth inhibition above about 70%; inactive = the rest.

Experiments:
[1] = NCI Yeast Anticancer Drug Screen. Data for the mec2-1 strain (AID 157); conditions: S. cerevisiae mec2-1 strain, active compounds read high
Outline: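 Growth inhibition is read against vehicle-treated controls after compound exposure of the mec2-1 yeast strain, which is defective in DNA damage repair or cell cycle control.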

[2] = NCI Yeast Anticancer Drug Screen. Data for the rad14 strain (AID 159);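 also: 0% = growth of vehicle-treated control cultures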; conditions: S. cerevisiae rad14 strain growth inhibition, active compounds read high
Outline: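 Compound-treated yeast with a defined DNA-repair lesion; growth inhibition normalised to vehicle-treated cultures.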

[3] = NCI Yeast Anticancer Drug Screen. Data for the sgs1 mgt1 strain (AID 161);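 also: 0% = growth of cultures given vehicle only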; conditions: S. cerevisiae sgs1 mgt1 strain, active compounds read high
Outline: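 Growth of a repair-deficient yeast mutant was monitored after compound treatment and expressed as inhibition relative to vehicle-treated cultures.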

[4] = NCI Yeast Anticancer Drug Screen. Data for the cln2 rad14 strain (AID 165);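 also: 0% = growth equal to vehicle treated cultures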; conditions: S. cerevisiae cln2 rad14 strain, active compounds read high
Outline: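 Growth inhibition, relative to vehicle-treated controls, is the read-out. The test organism is a yeast strain with defined genetic alterations, cln2 rad14.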

[5] = NCI Yeast Anticancer Drug Screen. Data for the bub3 strain (AID 167); conditions: S. cerevisiae bub3 mutant strain, active compounds read high
Outline: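 Growth of a checkpoint-deficient yeast mutant is measured after compound exposure. Values represent inhibition relative to vehicle.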

[6] = NCI Yeast Anticancer Drug Screen. Data for the wt2 strain (AID 169);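 also: 0% = growth of vehicle-treated yeast cultures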; conditions: S. cerevisiae wt2 strain growth inhibition, active compounds read high
Outline: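 Compound exposure of yeast; growth compared with vehicle controls; inhibition reported.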

[7] = NCI Yeast Anticancer Drug Screen. Data for the mlh1 strain (AID 171);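 also: 0% = growth of vehicle-treated control cultures of the same strain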; conditions: S. cerevisiae mlh1 strain growth inhibition, active compounds read high
Outline: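 Compounds are applied to a genetically altered yeast strain, and its growth is compared with that of vehicle-treated cultures to give percent inhibition.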

[8] = NCI Yeast Anticancer Drug Screen. Data for the sgs1 strain (AID 173);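 also: 0% = growth of vehicle-only control cultures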; conditions: S. cerevisiae sgs1 mutant, active compounds read high
Outline: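 Compounds applied to genetically altered yeast; growth compared with vehicle-treated cultures to give % inhibition.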

[9] = NCI Yeast Anticancer Drug Screen. Data for the mlh1 rad18 strain (AID 175); conditions: S. cerevisiae mlh1 rad18 strain growth inhibition, active compounds read high
Outline: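 Cells of a genetically altered yeast strain, deficient in DNA damage repair, were treated with compound. Their growth was then compared with that of vehicle-treated cultures to give inhibition.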

[10] = NCI Yeast Anticancer Drug Screen. Data for the rad18 strain (AID 177); conditions: S. cerevisiae rad18 mutant growth inhibition, active compounds read high
Outline: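 Compounds are applied to a repair-deficient yeast strain, and growth is compared with that of vehicle-treated cultures to give percent inhibition.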

[11] = NCI Yeast Anticancer Drug Screen. Data for the rad52 strain (AID 147);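 also: 0% = growth of vehicle-treated control cultures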; conditions: S. cerevisiae rad52 mutant growth inhibition, active compounds read high
Outline: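 DNA repair-defective yeast; compound exposure; growth scored against vehicle controls.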

[12] = NCI Yeast Anticancer Drug Screen. Data for the wt1 strain (AID 149);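 also: 0% = growth of vehicle-treated wt1 cultures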; conditions: S. cerevisiae wt1 strain (SPY 50644) growth inhibition, active compounds read high
Outline: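 Readout: yeast growth inhibition, normalised to vehicle controls, in the wt1 strain exposed to test compounds.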

[13] = NCI Yeast Anticancer Drug Screen. Data for the rad50EPP+ strain (AID 151);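 also: 0% = growth of vehicle-treated control cultures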; conditions: S. cerevisiae rad50 mutant strain, active compounds read high
Outline: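 rad50EPP+ yeast treated with test compounds. Readout: growth vs vehicle control.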

[14] = NCI Yeast Anticancer Drug Screen. Data for the mgt1 strain (AID 153); conditions: S. cerevisiae mgt1 mutant growth inhibition, active compounds read high
Outline: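 Growth inhibition relative to vehicle controls was scored for the mgt1 yeast strain after compound exposure.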

[15] = NCI Yeast Anticancer Drug Screen. Data for the rad50 strain (AID 155);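 also: 0% = growth of vehicle-only cultures of the same strain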; conditions: S. cerevisiae rad50 strain growth inhibition, active compounds read high
Outline: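 Compounds were tested on a yeast strain with an engineered DNA damage repair alteration; the reported value is growth inhibition normalised to vehicle treatment.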

[16] = NCI Yeast Anticancer Drug Screen. Data for the CLN2oe strain (AID 163);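 also: 0% = growth of vehicle-only control cultures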; conditions: S. cerevisiae CLN2oe strain, active compounds read high
Outline: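 Compound-treated yeast; growth vs vehicle ctrl = % inhibition. Genetically altered strain (cell-cycle control).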

[17] = at 5.0 µM (retest, dose inferred, filed as 0.5)
[18] = at 50.0 µM (retest, dose inferred, filed as 5.0)

Measured: growth inhibition

CCOC(=O)c1cc([N+](=O)[O-])c(Sc2ncnc3nc[nH]c23)c([N+](=O)[O-])c1
inactive: [1]; [17] 29% | [1]; at 11.0 µM 38% | [1]; at 50.0 µM 58% | [2]; at 1.2 µM -34% | [2]; at 3.7 µM -23% | [2]; at 11.0 µM -3% | [3]; [17] 6% | [3]; [18] -13% | [3]; at 50.0 µM 56% | [4]; [17] -5% | [4]; [18] -64% | [4]; at 50.0 µM 60.3% | [5]; at 1.2 µM -19% | [5]; at 3.7 µM -7% | [5]; [17] 7% | [5]; at 11.0 µM 43% | [5]; [18] 34% | [5]; at 50.0 µM 33.1% | [6]; at 1.2 µM -31% | [6]; at 3.7 µM -25% | [6]; at 11.0 µM 2% | [6]; at 33.0 µM 46% | [7]; at 1.2 µM -28% | [7]; at 3.7 µM -23% | [7]; at 11.0 µM 50% | [8]; at 1.2 µM 13% | [8]; at 3.7 µM 13% | [8]; at 11.0 µM 41% | [9]; [17] 55% | [10]; at 1.2 µM -17% | [10]; at 3.7 µM 9% | [10]; at 11.0 µM 55%
active: [1]; at 33.0 µM 89% | [1]; [18] 75% | [1]; at 100.0 µM 91% | [2]; at 33.0 µM 72% | [2]; at 100.0 µM 87% | [5]; at 33.0 µM 88% | [5]; at 100.0 µM 88% | [6]; at 100.0 µM 85% | [7]; at 33.0 µM 90% | [7]; at 100.0 µM 90% | [8]; at 33.0 µM 71% | [8]; at 100.0 µM 87% | [9]; [18] 89% | [9]; at 50.0 µM 86.2% | [10]; at 33.0 µM 82% | [10]; at 100.0 µM 84%

CN(C)CCCCN1c2ccccc2Sc2ccc(N=[N+]=[N-])cc21
inactive: [11]; at 1.2 µM 29% | [11]; at 3.7 µM 37% | [11]; at 11.0 µM 45% | [11]; at 33.0 µM 49% | [12]; at 1.2 µM 23% | [12]; at 3.7 µM 36% | [12]; at 11.0 µM 36% | [12]; at 33.0 µM 47% | [13]; at 1.2 µM 24% | [13]; at 3.7 µM 20% | [13]; at 11.0 µM 23% | [13]; at 33.0 µM 23% | [14]; at 1.2 µM 19% | [14]; at 3.7 µM 20% | [14]; at 11.0 µM 31% | [14]; at 33.0 µM 51% | [15]; at 1.2 µM 6% | [15]; at 3.7 µM 20% | [15]; at 11.0 µM 15% | [15]; at 33.0 µM 47% | [1]; at 1.2 µM 33% | [1]; at 3.7 µM 31% | [1]; [17] 33% | [1]; at 11.0 µM 36% | [1]; at 33.0 µM 42% | [2]; at 1.2 µM 0% | [2]; at 3.7 µM 8% | [2]; at 11.0 µM 19% | [2]; at 33.0 µM 55% | [3]; [17] -16% | [16]; at 1.2 µM 19% | [16]; at 3.7 µM 18% | [16]; at 11.0 µM 24% | [16]; at 33.0 µM 39% | [5]; at 1.2 µM -8% | [5]; at 3.7 µM -10% | [5]; [17] 4% | [5]; at 11.0 µM -14% | [5]; at 33.0 µM 14% | [6]; at 1.2 µM -8% | [6]; at 3.7 µM -15% | [6]; at 11.0 µM -14% | [6]; at 33.0 µM 46% | [7]; at 1.2 µM 32% | [7]; at 3.7 µM 31% | [7]; at 11.0 µM 35% | [7]; at 33.0 µM 57% | [8]; at 1.2 µM 10% | [8]; at 3.7 µM 42% | [8]; at 11.0 µM 43% | [8]; at 33.0 µM 67% | [9]; [17] 23% | [10]; at 1.2 µM 10% | [10]; at 3.7 µM 14% | [10]; at 11.0 µM 24% | [10]; at 33.0 µM 57%
active: [11]; at 100.0 µM 99% | [12]; at 100.0 µM 99% | [13]; at 100.0 µM 80% | [14]; at 100.0 µM 99% | [15]; [17] 91% | [15]; [18] 99% | [15]; at 50.0 µM 84.2% | [15]; at 100.0 µM 98% | [1]; [18] 99% | [1]; at 50.0 µM 79.2% | [1]; at 100.0 µM 99% | [2]; at 100.0 µM 99% | [3]; [18] 99% | [3]; at 50.0 µM 90.5% | [16]; at 100.0 µM 98% | [5]; [18] 98% | [5]; at 50.0 µM 72% | [5]; at 100.0 µM 98% | [6]; at 100.0 µM 99% | [7]; at 100.0 µM 99% | [8]; at 100.0 µM 99% | [9]; [18] 99% | [9]; at 50.0 µM 91.5% | [10]; at 100.0 µM 99%

NNC(=O)CCc1cc2ccccc2c2ccccc12
active: [11]; at 100.0 µM 99% | [12]; at 100.0 µM 99% | [14]; at 100.0 µM 99% | [15]; [18] 99% | [15]; at 50.0 µM 97.9% | [15]; at 100.0 µM 99% | [1]; [18] 99% | [1]; at 50.0 µM 98.8% | [1]; at 100.0 µM 99% | [2]; at 100.0 µM 99% | [3]; [18] 98% | [3]; at 50.0 µM 98.5% | [16]; at 100.0 µM 99% | [5]; [18] 98% | [5]; at 50.0 µM 98.8% | [5]; at 100.0 µM 99% | [7]; at 100.0 µM 99% | [8]; at 100.0 µM 99% | [9]; [18] 98% | [9]; at 50.0 µM 98.5% | [10]; at 100.0 µM 99%
inactive: [11]; at 1.2 µM -15% | [11]; at 3.7 µM -10% | [11]; at 11.0 µM -5% | [11]; at 33.0 µM 26% | [12]; at 1.2 µM 3% | [12]; at 3.7 µM 2% | [12]; at 11.0 µM 9% | [12]; at 33.0 µM 4% | [13]; at 1.2 µM -8% | [13]; at 3.7 µM -21% | [13]; at 11.0 µM -16% | [13]; at 33.0 µM 28% | [13]; at 100.0 µM 50% | [14]; at 1.2 µM -3% | [14]; at 3.7 µM -8% | [14]; at 11.0 µM -2% | [14]; at 33.0 µM 1% | [15]; at 1.2 µM -13% | [15]; at 3.7 µM -16% | [15]; [17] 19% | [15]; at 11.0 µM -12% | [15]; at 33.0 µM 38% | [1]; at 1.2 µM -2% | [1]; at 3.7 µM -2% | [1]; [17] 12% | [1]; at 11.0 µM -2% | [1]; at 33.0 µM -2% | [2]; at 1.2 µM -2% | [2]; at 3.7 µM -1% | [2]; at 11.0 µM 23% | [2]; at 33.0 µM 31% | [3]; [17] 28% | [16]; at 1.2 µM -9% | [16]; at 3.7 µM -7% | [16]; at 11.0 µM -12% | [16]; at 33.0 µM -2% | [5]; at 1.2 µM -7% | [5]; at 3.7 µM -8% | [5]; [17] 50% | [5]; at 11.0 µM -9% | [5]; at 33.0 µM 18% | [7]; at 1.2 µM -13% | [7]; at 3.7 µM -6% | [7]; at 11.0 µM -3% | [7]; at 33.0 µM 38% | [8]; at 1.2 µM -20% | [8]; at 3.7 µM -8% | [8]; at 11.0 µM 9% | [8]; at 33.0 µM 43% | [9]; [17] 45% | [10]; at 1.2 µM -6% | [10]; at 3.7 µM -5% | [10]; at 11.0 µM 0% | [10]; at 33.0 µM 30%
